The values that follow come from the supplement of paper PMC6555819.

The assay has as its system VDR:RXRa (NR concentration 270 nM, RXRa partner concentration 90 nM). The assay is described as follows: PBM binding z-score (relative to random genomic background probes); higher = stronger binding; sequences stand for … in GC…GCGATTGACAGCGTAGAATGAAGG
As for the experimental part: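 Protein-binding microarray (Agilent 4x180K custom design, double-stranded 60-nt probes: 5' GC cap, 34-nt variable region, 24-nt constant primer region; full probe sequence given). Purified or IVT nuclear receptor:RXRα heterodimers (3:1 NR:RXRα, mostly 270:90 nM) or homodimers were incubated for 1 h in PBS with 2% milk and no ligand, then detected with Alexa488 antibodies. Fluorescence from o1-orientation probes (~5 replicates averaged) was converted to z-scores against 500 random hg19 background probes. Variable regions are seed direct-repeat (DR0–DR5) sites, all their single-nucleotide variants and half-site ablations.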
Take ATACCAAGGTGATCTTGAGGTCGTTGATACTAAC: the PBM binding z-score came to 3.57.

TCTTATAGATCAAAGGTTAAGAAAGCCGAAGCCT returned a PBM binding z-score of 2.27.

The sequence TCATACAGGTAAAAGGTGAAAGTCGGTGTGGTAA displayed a PBM binding z-score of 1.64.

Consider CGAACTAGGTCATTGACAAGACAGTGAATAGTAA, for which the PBM binding z-score worked out at 1.89.

On to TCGAGTAGGTTAGGGGCATACAGAATGGCGTCGA, for which the PBM binding z-score came out at 0.604.

Turning to TGAATGAGGTTATGAGATCAGGGAACGTTGCAAA, the PBM binding z-score was determined as 0.987.

Turning to ACTCGGAGGACAAAGGTCAAAGCTACGCCAGTGA, the PBM binding z-score came out at 4.8.

Regarding TCTAGTTGGTCACGGAGGTCATACACGACGGGTA, the PBM binding z-score came to 5.88.

AGTCAAAGTTCATCTAGGTAACGTAGGATATGCT returned a PBM binding z-score of 5.09.

Take TGAATGAGGTTAAAGATCCGGGAACGTGGCGTCG: the PBM binding z-score was 1.03.

For the sequence TGAATGAGGTTAAAGAACAGGGAACGTGGCGTCG, the PBM binding z-score worked out at 1.12.

Take CCTATTGGGCCAAAGGTCATTGATTCCAATGCTC: the PBM binding z-score is 4.66.

AGAATGAGGTGATTAAGATCAGGGAATTGCGGTC had a PBM binding z-score of 0.0675.

CGTCCAAGGTCAATGCTAGGTCGGTGAAAGCATT displayed a PBM binding z-score of 4.11.

Take TCTCGGAGGACACGTAAGGTCAGAGCTCGACATC: the PBM binding z-score worked out at 2.69.

Consider TCTATTAGTTGACTAGGGCAACCGAAACAGCGGA, for which the PBM binding z-score came out at 0.704.

The sequence TCTGCTAGGTCAACGAGGGTCAGCTAATCTGCTA registered a PBM binding z-score of 5.1.

On to CATATTAGTTGACCATAAGGGCAACCGAAGCTCG, for which the PBM binding z-score stood at 0.551.

CGTCCAAGGTCCGCAGGTCAGTGAAAGCGACGTG gave a PBM binding z-score of -0.111.

Regarding ATCGACAGGTCGAGGTGAGTATAGAGAAAGGGAA, the PBM binding z-score worked out at 0.389.

ACTAGCAGGCCAAGTTTGGGTCACTTAAACAAAG yielded a PBM binding z-score of 0.715.

For the sequence CGACCAAGGTCAAAGGTCAGTGAAGAGATGACGG, the PBM binding z-score came to 6.85.

The sequence CCTACTGGGCAATTCAGAGGTCATTGATCATATG had a PBM binding z-score of 3.49.

In turn, TATAGTTGGTCAAAGGTCACACACTCGAAATGCG showed a PBM binding z-score of 5.53.

Regarding AATACAGGGTCACTAGGCCAGAATAGGTACGAAT, the PBM binding z-score was found to be 4.2.

In turn, CGTCCAAGTTCAGAGAGGTCAGTGAATGCCGAGT came in with a PBM binding z-score of 6.86.

Sequence GCTAGTTGGTCAGTAAAAGGTCACAGACCGGTCG returned a PBM binding z-score of 3.94.

ATATCTAGGTAACAAGTTCAGTGAAAGAGAGGAC registered a PBM binding z-score of 2.31.

With TCATATAGGTAAAAGGTGAATGTCGGTGTGGTAA, the PBM binding z-score was determined as 1.44.

In turn, GGTACGAGGGCAAGTTGATAGCAGAGTTTGATGG showed a PBM binding z-score of 1.11.

In turn, CTTCGGAGGACAACAGGAGGTCAGAGCTGCCAGA gave a PBM binding z-score of 2.12.

Take AGAACTAGGGCAATGAGTTGATAGCACGGGTGGC: the PBM binding z-score was 3.17.

With TCTTGTAGATCAATAGTGGTTAAGAAAGTGCGCT, the PBM binding z-score turned out to be 0.673.

TTACCAAGGTGAAAGGTCGTCGATGCACGCCTTG: the PBM binding z-score is 3.09.

In turn, GCGACTGGGGCATCAGCAAGTTACCATAACTTAA came in with a PBM binding z-score of -0.37.

Consider CCAGACAGGTGAAAGGTACCTCAGTCTGGTACGC, for which the PBM binding z-score came to 0.0967.

Take TCATATAGGTAAAAGGTGAAATTCGGTGTGGTAA: the PBM binding z-score came out at 1.58.

Sequence TGAATGAGGTTAAAGATCGGGGAACGTGGCGTCG registered a PBM binding z-score of 1.61.

For CGTCCAAGGTCAATGCTGGGTCAGTGAAAGCATT, the PBM binding z-score turned out to be 4.79.

CCCATTAGTTGACCATAAGGGCAACCGAAGCTCG showed a PBM binding z-score of 0.855.
